Assay results taken from PubChem BioAssay AID2283364 (EPA ToxCast).
Results filed as inconclusive are left out. Calls of active or inactive are those of the source. The calls were made as follows: active = hit-call score of the fitted dose curve at least 0.9, where 1 is the maximum; inconclusive = response in the unintended direction; inactive = score below 0.9.

Molecular target: human FK-506 Binding Protein (FKBP12), FKBP1A (gene 2280) (UniProt P62942)
Test: NVS_OR_hFKBP12: NovaScreen (NVS) Nuclear Receptor Binding Assay for human FK-506 Binding Protein (FKBP12)
Experimental: NVS_OR_hFKBP12 is a biochemical, single-readout assay that uses extracted gene-proteins from E. coli in a cell-free assay. Measurements were taken 0.75 hour after chemical dosing in a 48-well plate.NVS_OR_hFKBP12 is one of one assay component(s) measured or calculated from the NVS_OR_hFKBP12 assay. It is designed to make measurements of radioligand binding, a form of binding reporter, as detected with scintillation counting signals by Filter-based radiodetection technology.Data from the assay component NVS_OR_hFKBP12 was analyzed into 1 assay endpoint. This assay endpoint, NVS_OR_hFKBP12, was analyzed in the positive analysis fitting direction relative to DMSO as the negative control and baseline of activity. Using a type of binding reporter, loss-of-signal activity can be used to understand changes in the binding as they relate to the gene FKBP1A. Furthermore, this assay endpoint can be referred to as a primary readout, because the performed assay has only produced 1 assay endpoint. To generalize the intended target to other relatable targets, this assay endpoint is annotated to the misc protein intended target family, where the subfamily is chaperone.
Binding assays used specific radioligands (tritiated, iodinated) with non-radioactive competitive displacement ligands in agonist or antagonist protocols (as indicated) and various reference compounds and inhibitors to titrate specific binding to receptors and transporters. Most enzyme assays (CYPs, kinases, phosphatases, proteases, HDACs) used recombinant protein and specific substrates (fluorescence mostly, some colorimetric and radioactive) and inhibitors, followed by a biochemical separation of substrate and product. All assays for the biochemical HTS were initially run in duplicate at a single concentration (10 uM for CYP450 assays and 25 uM for all others). Assay-chemical combinations meeting a pre-defined threshold (e.g., 30% inhibition and other criteria defined below) were then run in singleton concentration-response format with maximum concentration of 20 uM for CYPs and 50 uM for all others. Each assay was run with positive and negative controls, and concurrent controls on every plate. The follow-up (secondary) screen tested active chemical-pairs in concentration series, as well as a few additional assays not tested in the primary screen, some selected negative inactives, and several cases re-run in the concentration series for confirmatory purposes.

Sequence of human FK-506 Binding Protein (FKBP12), FKBP1A (gene 2280) (P62942 whole entry, looked up): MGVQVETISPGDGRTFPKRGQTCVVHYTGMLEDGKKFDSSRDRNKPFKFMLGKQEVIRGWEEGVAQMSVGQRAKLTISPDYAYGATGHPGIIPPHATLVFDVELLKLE

With `CNC(=O)Oc1ccccc1OC(C)C` as the molecule, how does the outcome read?
Its outcome is “inactive”.

Which outcome does the source give for `COP(=S)(OC)SCn1nnc2ccccc2c1=O` here?
The outcome was “inactive”.

Which outcome does the source give for `c1ccc(-c2ccccc2)cc1` here?
The outcome was “inactive”.

How did the outcome turn out when `CC[C@H](C)[C@H]1O[C@]2(C=C[C@@H]1C)C[C@@H]1C[C@@H](C/C=C(\C)[C@@H](O[C@H]3C[C@H](OC)[C@@H](O[C@H]4C[C@H](OC)[C@@H](O)[C@H](C)O4)[C@H](C)O3)[C@@H](C)/C=C/C=C3\CO[C@@H]4[C@H](O)C(C)=C[C@@H](C(=O)O1)[C@]34O)O2` (tested in a mixture with another compound) was run?
The outcome was “inactive”.

`COC(=O)C=C(C)OP(=O)(OC)OC` was tested. Which outcome did it give?
Its outcome is “inactive”.

With `O=C(O)c1nc(Cl)ccc1Cl` as the molecule, how does the outcome read?
Its outcome is “inactive”.

With `CO/N=C(/C1=NOCCO1)c1ccccc1Oc1ncnc(Oc2ccccc2Cl)c1F` as the molecule, how does the outcome read?
Its outcome is “inactive”.

Which outcome does the source give for `Cc1cc(C)nc(NC(=O)NS(=O)(=O)c2ccccc2C(=O)OC2COC2)n1` here?
The outcome was “inactive”.

For `Cc1ccn2nc(S(=O)(=O)Nc3c(F)cccc3F)nc2n1`, which outcome is on record?
The outcome was “inactive”.
